{"source": "paper PMC12820563", "about": "“FoxP3 forms a head-to-head dimer in vivo and stabilizes its multimerization on adjacent microsatellites”", "note": "The full ranking holds about 16,000 sequences; the median of “rpm ratio (pull-down/input)” is about 0.5, and the highest 2% start at about 5.5. The full list was thinned out, with the highest values kept by preference."}
{"biological_target": "T1, MBP-FoxP3dN (Mus musculus, UniProt Q99JB6 188-423)", "T1 sequence": "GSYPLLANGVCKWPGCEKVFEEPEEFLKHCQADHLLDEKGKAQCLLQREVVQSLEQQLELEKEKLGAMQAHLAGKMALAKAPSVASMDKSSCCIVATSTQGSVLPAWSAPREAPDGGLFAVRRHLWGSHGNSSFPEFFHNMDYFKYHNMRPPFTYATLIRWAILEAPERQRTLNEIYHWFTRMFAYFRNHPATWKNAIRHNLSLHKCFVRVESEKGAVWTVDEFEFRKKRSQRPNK", "assay": "PD-seq (MBP pull-down with sequencing); 20 mM Tris-HCl pH 7.5, 100 mM NaCl, 1.5 mM MgCl2, 0.4 uM protein, 0.1 uM dsDNA library, 30 min, room temperature, amylose pull-down; high values mean tight binding", "details": "protein: recombinant; tags: His6-MBP; chain copies: 2; dsDNA, one strand shown", "outline": "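Amylose resin was used to capture complexes formed during 30 min at room temperature in Tris pH 7.5 buffer with NaCl and MgCl2 between 0.4 µM His6-MBP-tagged mouse FoxP3 or FoxP1 fragment lacking the N-terminus, expressed in E. coli, and 0.1 µM Klenow-filled double-stranded degenerate DNA library. After three washes, the DNA was released with proteinase K, barcoded by PCR and sequenced on Illumina. Binding is pooled-replicate reads-per-million enrichment, pull-down over input.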"}
{"sequence": "GATGATTGTTCTCCCAGCTGATGAATTCCTGTTTTCGAGTAAACAAATTTTCCTAATCTTTCTGTTCAAGCGCCATCTAC", "binding signal": "0.929 RPM ratio (pull-down/input)"}
{"sequence": "GATGATTGTTCTCCCAGCTGATGAATTGCCTCCATCGAGTAAACAAATTTTCCTAATCTTTCTGTTCAAGCGCCATCTAC", "binding signal": "1.28 RPM ratio (pull-down/input)"}
{"sequence": "GATGATTGTTCTCCCAGCTGATGAATTCATGCATTCGAGTAAACAAATTTTCCTAATCTTTCTGTTCAAGCGCCATCTAC", "binding signal": "5.77 RPM ratio (pull-down/input)"}
{"sequence": "GATGATTGTTCTCCCAGCTGATGAATTATGAGAGTCGAGTAAACAAATTTTCCTAATCTTTCTGTTCAAGCGCCATCTAC", "binding signal": "0.397 RPM ratio (pull-down/input)"}
{"sequence": "GATGATTGTTCTCCCAGCTGATGAATTAAAGAATTCGAGTAAACAAATTTTCCTAATCTTTCTGTTCAAGCGCCATCTAC", "binding signal": "0.677 RPM ratio (pull-down/input)"}
{"sequence": "GATGATTGTTCTCCCAGCTGATGAATTCGTCGGGTCGAGTAAACAAATTTTCCTAATCTTTCTGTTCAAGCGCCATCTAC", "binding signal": "0.574 RPM ratio (pull-down/input)"}
{"sequence": "GATGATTGTTCTCCCAGCTGATGAATTCACTTGTTCGAGTAAACAAATTTTCCTAATCTTTCTGTTCAAGCGCCATCTAC", "binding signal": "1.02 RPM ratio (pull-down/input)"}
{"sequence": "GATGATTGTTCTCCCAGCTGATGAATTCCTGAAATCGAGTAAACAAATTTTCCTAATCTTTCTGTTCAAGCGCCATCTAC", "binding signal": "0.237 RPM ratio (pull-down/input)"}
{"sequence": "GATGATTGTTCTCCCAGCTGATGAATTTCTATTGTCGAGTAAACAAATTTTCCTAATCTTTCTGTTCAAGCGCCATCTAC", "binding signal": "0.631 RPM ratio (pull-down/input)"}
{"sequence": "GATGATTGTTCTCCCAGCTGATGAATTATTCCGATCGAGTAAACAAATTTTCCTAATCTTTCTGTTCAAGCGCCATCTAC", "binding signal": "0.214 RPM ratio (pull-down/input)"}
{"sequence": "GATGATTGTTCTCCCAGCTGATGAATTCGACGCATCGAGTAAACAAATTTTCCTAATCTTTCTGTTCAAGCGCCATCTAC", "binding signal": "0.992 RPM ratio (pull-down/input)"}
{"sequence": "GATGATTGTTCTCCCAGCTGATGAATTGTTTGTATCGAGTAAACAAATTTTCCTAATCTTTCTGTTCAAGCGCCATCTAC", "binding signal": "7.73 RPM ratio (pull-down/input)"}
{"sequence": "GATGATTGTTCTCCCAGCTGATGAATTGGCCACGTCGAGTAAACAAATTTTCCTAATCTTTCTGTTCAAGCGCCATCTAC", "binding signal": "0.526 RPM ratio (pull-down/input)"}
{"sequence": "GATGATTGTTCTCCCAGCTGATGAATTATGCAACTCGAGTAAACAAATTTTCCTAATCTTTCTGTTCAAGCGCCATCTAC", "binding signal": "6.6 RPM ratio (pull-down/input)"}
{"sequence": "GATGATTGTTCTCCCAGCTGATGAATTGTGGGGGTCGAGTAAACAAATTTTCCTAATCTTTCTGTTCAAGCGCCATCTAC", "binding signal": "0.783 RPM ratio (pull-down/input)"}
{"sequence": "GATGATTGTTCTCCCAGCTGATGAATTTTGGCTCTCGAGTAAACAAATTTTCCTAATCTTTCTGTTCAAGCGCCATCTAC", "binding signal": "0.475 RPM ratio (pull-down/input)"}
{"sequence": "GATGATTGTTCTCCCAGCTGATGAATTGTAATTGTCGAGTAAACAAATTTTCCTAATCTTTCTGTTCAAGCGCCATCTAC", "binding signal": "2.31 RPM ratio (pull-down/input)"}
{"sequence": "GATGATTGTTCTCCCAGCTGATGAATTTTATGTCTCGAGTAAACAAATTTTCCTAATCTTTCTGTTCAAGCGCCATCTAC", "binding signal": "1.12 RPM ratio (pull-down/input)"}
{"sequence": "GATGATTGTTCTCCCAGCTGATGAATTTGCCCTCTCGAGTAAACAAATTTTCCTAATCTTTCTGTTCAAGCGCCATCTAC", "binding signal": "0.526 RPM ratio (pull-down/input)"}
{"sequence": "GATGATTGTTCTCCCAGCTGATGAATTGACAATGTCGAGTAAACAAATTTTCCTAATCTTTCTGTTCAAGCGCCATCTAC", "binding signal": "0.506 RPM ratio (pull-down/input)"}
{"sequence": "GATGATTGTTCTCCCAGCTGATGAATTCAAGTTTTCGAGTAAACAAATTTTCCTAATCTTTCTGTTCAAGCGCCATCTAC", "binding signal": "0.454 RPM ratio (pull-down/input)"}
{"sequence": "GATGATTGTTCTCCCAGCTGATGAATTAGTCTGATCGAGTAAACAAATTTTCCTAATCTTTCTGTTCAAGCGCCATCTAC", "binding signal": "0.373 RPM ratio (pull-down/input)"}
{"sequence": "GATGATTGTTCTCCCAGCTGATGAATTCTTGTGTTCGAGTAAACAAATTTTCCTAATCTTTCTGTTCAAGCGCCATCTAC", "binding signal": "0.821 RPM ratio (pull-down/input)"}
{"sequence": "GATGATTGTTCTCCCAGCTGATGAATTAGTTAGTTCGAGTAAACAAATTTTCCTAATCTTTCTGTTCAAGCGCCATCTAC", "binding signal": "4.22 RPM ratio (pull-down/input)"}
{"sequence": "GATGATTGTTCTCCCAGCTGATGAATTGCTTTGCTCGAGTAAACAAATTTTCCTAATCTTTCTGTTCAAGCGCCATCTAC", "binding signal": "1.22 RPM ratio (pull-down/input)"}
{"sequence": "GATGATTGTTCTCCCAGCTGATGAATTATGTATCTCGAGTAAACAAATTTTCCTAATCTTTCTGTTCAAGCGCCATCTAC", "binding signal": "5.75 RPM ratio (pull-down/input)"}
{"sequence": "GATGATTGTTCTCCCAGCTGATGAATTTGCCATCTCGAGTAAACAAATTTTCCTAATCTTTCTGTTCAAGCGCCATCTAC", "binding signal": "2.56 RPM ratio (pull-down/input)"}
{"sequence": "GATGATTGTTCTCCCAGCTGATGAATTCTGATGCTCGAGTAAACAAATTTTCCTAATCTTTCTGTTCAAGCGCCATCTAC", "binding signal": "1.09 RPM ratio (pull-down/input)"}
{"sequence": "GATGATTGTTCTCCCAGCTGATGAATTGGGAATTTCGAGTAAACAAATTTTCCTAATCTTTCTGTTCAAGCGCCATCTAC", "binding signal": "1.3 RPM ratio (pull-down/input)"}
{"sequence": "GATGATTGTTCTCCCAGCTGATGAATTGTGTCGTTCGAGTAAACAAATTTTCCTAATCTTTCTGTTCAAGCGCCATCTAC", "binding signal": "2.73 RPM ratio (pull-down/input)"}
{"sequence": "GATGATTGTTCTCCCAGCTGATGAATTTGTACCTTCGAGTAAACAAATTTTCCTAATCTTTCTGTTCAAGCGCCATCTAC", "binding signal": "2.49 RPM ratio (pull-down/input)"}
{"sequence": "GATGATTGTTCTCCCAGCTGATGAATTATGCTTGTCGAGTAAACAAATTTTCCTAATCTTTCTGTTCAAGCGCCATCTAC", "binding signal": "4.71 RPM ratio (pull-down/input)"}
{"sequence": "GATGATTGTTCTCCCAGCTGATGAATTTCTGTATTCGAGTAAACAAATTTTCCTAATCTTTCTGTTCAAGCGCCATCTAC", "binding signal": "1.38 RPM ratio (pull-down/input)"}
{"sequence": "GATGATTGTTCTCCCAGCTGATGAATTGCGAATCTCGAGTAAACAAATTTTCCTAATCTTTCTGTTCAAGCGCCATCTAC", "binding signal": "2.16 RPM ratio (pull-down/input)"}
{"sequence": "GATGATTGTTCTCCCAGCTGATGAATTGTTTGTCTCGAGTAAACAAATTTTCCTAATCTTTCTGTTCAAGCGCCATCTAC", "binding signal": "7.63 RPM ratio (pull-down/input)"}
{"sequence": "GATGATTGTTCTCCCAGCTGATGAATTTGCAAACTCGAGTAAACAAATTTTCCTAATCTTTCTGTTCAAGCGCCATCTAC", "binding signal": "0.673 RPM ratio (pull-down/input)"}
{"sequence": "GATGATTGTTCTCCCAGCTGATGAATTCAATAGGTCGAGTAAACAAATTTTCCTAATCTTTCTGTTCAAGCGCCATCTAC", "binding signal": "0.536 RPM ratio (pull-down/input)"}
{"sequence": "GATGATTGTTCTCCCAGCTGATGAATTTAGTTGCTCGAGTAAACAAATTTTCCTAATCTTTCTGTTCAAGCGCCATCTAC", "binding signal": "2.92 RPM ratio (pull-down/input)"}
{"sequence": "GATGATTGTTCTCCCAGCTGATGAATTTACCGGATCGAGTAAACAAATTTTCCTAATCTTTCTGTTCAAGCGCCATCTAC", "binding signal": "0.251 RPM ratio (pull-down/input)"}
{"sequence": "GATGATTGTTCTCCCAGCTGATGAATTCAGCTGTTCGAGTAAACAAATTTTCCTAATCTTTCTGTTCAAGCGCCATCTAC", "binding signal": "1.19 RPM ratio (pull-down/input)"}
{"sequence": "GATGATTGTTCTCCCAGCTGATGAATTGGTGCATTCGAGTAAACAAATTTTCCTAATCTTTCTGTTCAAGCGCCATCTAC", "binding signal": "6.97 RPM ratio (pull-down/input)"}
